Source: PubChem BioAssay (Tox21)
Values joined by “and” are separate entries in the source; they are usually repeats but may differ in a detail not shown here. Identical values can stand only once. Inconclusive results are not listed. Where a call stands in place of a potency, no number is given. Where a structure was tested more than once in an assay, its records may differ in their call. Active and inactive are the calls of the source. Unless noted, calls follow the shape of the full dose curve.

Tests used:
[1] = qHTS assay to identify small molecule agonists of the vitamin D receptor (VDR) signaling pathway - cell viability counter screen (AID 743224; active = well fitted curve in the direction sought with a large enough effect in the repeat runs; an effect the other way counts as inactive or inconclusive; also: nearly all actives have a fitted effect of over 50% in size; also: potency is read from the fitted curve at half-maximal effect)
Outline: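 VDR-bla cells, 4 h after plating, exposed to compounds for 16 h at 37C; viability then read in the same wells as CellTiter-Glo luminescence after 30 min at room temperature, following the bla FRET read.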

[2] = qHTS assay to identify small molecule antagonists of the vitamin D receptor (VDR) signaling pathway - cell viability counter screen (AID 743225; active = well fitted curve in the direction sought with a large enough effect in the repeat runs; an effect the other way counts as inactive or inconclusive; also: nearly all actives have a fitted effect of over 50% in size; also: potency is read from the fitted curve at half-maximal effect)
Outline: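 VDR-bla HEK 293T cells, 4 h pre-incubation at 37C, then compound plus 1-alpha,25-dihydroxyvitamin D3 (3 nM final) for 16 h. After the beta-lactamase FRET read, CellTiter-Glo was added to the same wells; luminescence after 30 min at room temperature.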

[3] = qHTS assay to identify small molecule agonists of the NFkB signaling pathway - cell viability counter screen (AID 1159515); also: nearly all actives have a fitted effect of over 55% in size; also: potency is read from the fitted curve at half-maximal effect
Outline: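 NFkB-bla ME-180 cells, 2,000/well, plated overnight at 37 C; compound added for 5 hr at 37 C. Viability read in the same wells as the bla reporter, by CellTiter-Glo luminescence after 30 min at room temperature.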

[4] = qHTS assay to identify small molecule agonists of the endoplasmic reticulum stress response signaling pathway (AID 1159516; active = well fitted activation curve with a large enough effect in the signal ratio in the repeat runs, not every such curve was filed as active; the % refers to the signal ratio)
Outline: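 CellSensor ESRE-bla HeLa cells, 1,500 per well, plated overnight, then exposed to compounds for 5 hr at 37 C. Beta-lactamase reporter read with LiveBLAzer B/G FRET substrate after 2 hr at room temperature, 405 nm excitation, 460 and 530 nm emission.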

[5] = qHTS assay to identify small molecule agonists of the endoplasmic reticulum stress response signaling pathway - cell viability counter screen (AID 1159517);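 also: HeLa cells carrying an ER stress response element beta-lactamase reporter; series mostly up to about 61 µM; nearly all actives have a fitted effect of over 50% in size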
Outline: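 Cells, HeLa ESRE-bla; density, 1,500/well; dosing, 5 hr at 37 C, 5% CO2; readout, CellTiter-Glo luminescence after 30 min RT.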

[6] = qHTS assay to identify small molecule antagonists of the retinoid-related orphan receptor gamma (ROR-gamma) signaling pathway - cell viability counter screen (AID 1159520; active = well fitted curve in the direction sought with a large enough effect in the repeat runs; an effect the other way counts as inactive or inconclusive; also: nearly all actives have a fitted effect of over 50% in size; also: potency is read from the fitted curve at half-maximal effect)
Outline: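 Cytotoxicity was read from cellular ATP (CellTiter-Glo luminescence) after 16 hr at 37 C with 1 uM doxycycline induction. The inducer was added 2 hr after compound transfer to Tet-on ROR gamma CHO cells.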

[7] = target: Nuclear receptor ROR-gamma (Homo sapiens) (UniProt P51449); test: qHTS assay to identify small molecule antagonists of the retinoid-related orphan receptor gamma (ROR-gamma) signaling pathway (AID 1159521; active = well fitted curve in the direction sought with a large enough effect in the repeat runs; an effect the other way counts as inactive or inconclusive; also: nearly all actives have a fitted effect of over 50% in size; also: potency is read from the fitted curve at half-maximal effect)
Outline: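 Tet-on RORγ CHO cells carrying a ROR response element–luciferase reporter were pretreated with compounds for 2 h, then induced with 1 uM (final) doxycycline hyclate for 16 h at 37 C. Antagonism was read as decreased ONE-Glo luminescence.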

[8] = qHTS assay to identify small molecule agonists of the AP-1 signaling pathway - cell viability counter screen (AID 1159525); also: nearly all actives have a fitted effect of over 55% in size; also: potency is read from the fitted curve at half-maximal effect
Outline: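 Luminescent ATP readout (Cell Titer Glo, 30 min RT), normalised to DMSO and tetra n-octyl ammonium bromide controls. Cells were ME-180 AP-1-bla in 0.5% dialyzed FBS Opti-MEM, with a 5 h, 37 °C compound exposure.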

[9] = qHTS assay to identify small molecule agonists of the AP-1 signaling pathway (AID 1159526); also: potency is read from the fitted curve at half-maximal effect
[10] = target: Retinoic acid receptor RXR-alpha (Homo sapiens) (UniProt P19793); test: qHTS assay to identify small molecule agonists of the RXR signaling pathway (AID 1159527); also: nearly all actives have a fitted effect of over 35% in size; also: potency is read from the fitted curve at half-maximal effect
Chain of Retinoic acid receptor RXR-alpha (Homo sapiens) (P19793 whole entry, looked up): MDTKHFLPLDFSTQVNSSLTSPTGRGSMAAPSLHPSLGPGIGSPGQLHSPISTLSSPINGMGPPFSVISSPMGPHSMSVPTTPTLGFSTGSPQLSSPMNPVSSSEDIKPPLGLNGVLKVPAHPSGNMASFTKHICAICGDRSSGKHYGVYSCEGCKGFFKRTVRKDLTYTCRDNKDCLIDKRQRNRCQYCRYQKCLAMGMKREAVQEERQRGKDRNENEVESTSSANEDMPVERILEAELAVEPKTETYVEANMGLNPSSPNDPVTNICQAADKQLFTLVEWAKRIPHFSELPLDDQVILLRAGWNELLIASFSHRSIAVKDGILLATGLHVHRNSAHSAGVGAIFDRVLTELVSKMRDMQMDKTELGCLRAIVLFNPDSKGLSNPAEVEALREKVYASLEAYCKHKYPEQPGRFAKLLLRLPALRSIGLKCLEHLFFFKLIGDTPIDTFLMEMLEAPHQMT
Outline: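 GeneBLAzer RXR-alpha-UAS-bla HEK 293T cells in medium with 2% charcoal-stripped FBS, pre-incubated 5 hr at 37 C, then exposed to compounds 16 hr. Beta-lactamase reporter read by FRET substrate, 2 hr room temperature, 460/530 nm emission.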

| Structure (SMILES) | Potency [1] | Potency [2] | Potency [3] | Potency [4] | Potency [5] | Potency [6] | Potency [7] | Potency [8] | Potency [9] | Potency [10] | activity, negative = cytotoxicity [6] |
| --- | --- | --- | --- | --- | --- | --- | --- | --- | --- | --- | --- |
| NCCOCCO | inactive | inactive | inactive | inactive | inactive | inactive | inactive | inactive | inactive | inactive | – |
| Cc1ccc(S(=O)(=O)NCl)cc1 | inactive | inactive | inactive | inactive | inactive | inactive | inactive | inactive | inactive | inactive | – |
| C=C1C[C@H]2[C@@H]3C=C(C)C4=CC(=O)CC[C@]4(C)[C@H]3CC[C@]2(C)[C@@]1(OC(C)=O)C(C)=O | inactive | inactive | inactive | inactive | inactive | inactive | inactive | inactive | inactive | inactive | – |
| C/C=C/C(=O)N(CC)c1ccccc1C | inactive | inactive | inactive | inactive | inactive | inactive | inactive | inactive | inactive | inactive | – |
| CCCCCCCC/C=C\CCCCCCCC(=O)O | inactive | inactive | inactive | inactive | inactive | inactive | inactive | inactive | inactive | inactive | – |
| O=Cc1ccccc1C=O | inactive | 21.9 µM (active) and inactive | inactive | inactive | inactive | 7.7 µM (active) and inactive | 17.2 µM (active) and inactive | inactive | inactive | inactive | – |
| O=C(O)CCCC(=O)O | inactive | inactive | inactive | inactive | inactive | inactive | inactive | inactive | inactive | inactive | – |
| [O-]/[N+](=N\O)c1ccccc1 | inactive | inactive | inactive | inactive | inactive | inactive | inactive | inactive | inactive | inactive | – |
| Cc1ccc(N)c([N+](=O)[O-])c1 | inactive | inactive | inactive | inactive | inactive | inactive | inactive | inactive | inactive | inactive | – |
| O=S1(=O)CCCO1 | inactive | inactive | inactive | inactive | inactive | inactive | inactive | inactive | inactive | inactive | – |
| Cc1ccc(C)c(O)c1 | inactive | inactive | inactive | inactive | inactive | inactive | inactive | inactive | inactive | inactive | – |
| Cc1ccc(C(C)(C)C)cc1 | inactive | inactive | inactive | inactive | inactive | inactive | inactive | inactive | inactive | inactive | – |
| COc1cc([C@H]2Oc3cc([C@H]4Oc5cc(O)cc(O)c5C(=O)[C@@H]4O)ccc3O[C@@H]2CO)ccc1O | inactive | inactive | inactive | inactive | inactive | inactive | inactive | inactive | inactive | inactive | – |
| CNC[C@H](O)c1ccc(O)c(O)c1 | inactive | inactive | inactive | inactive | inactive | inactive | inactive | inactive | inactive | inactive | – |
| CCO[Si](CCCNC(N)=O)(OCC)OCC | inactive | inactive | inactive | inactive | inactive | inactive | inactive | inactive | inactive | inactive | – |
| NCCS(=O)(=O)O | inactive | inactive | inactive | inactive | inactive | inactive | inactive | inactive | inactive | inactive | – |
| COCCOCCOCCO | inactive | inactive | inactive | inactive | inactive | inactive | inactive | inactive | inactive | inactive | – |
| Cc1ccc([N+](=O)[O-])c(C)c1 | inactive | inactive | inactive | inactive | inactive | inactive | 2.43 µM (active) and inactive | 12.3 µM (active) and inactive | inactive | inactive | – |
| O=C1OC2(c3ccccc31)c1cc(I)c(O)c(I)c1Oc1c2cc(I)c(O)c1I | inactive and 26.5 µM (active) | inactive | inactive | inactive | inactive | inactive | 48.7 µM (active) and inactive | inactive | inactive and 29.8 µM (active) | inactive | – |
| CCC(=O)O[C@H]1[C@H](O[C@@H]2[C@@H](C)[C@H](O[C@H]3C[C@@](C)(OC)[C@@H](O)[C@H](C)O3)[C@@H](C)C(=O)O[C@H](CC)[C@@](C)(O)[C@H](O)[C@@H](C)C(=O)[C@H](C)C[C@@]2(C)O)O[C@H](C)C[C@@H]1N(C)C | 36.4 µM (active) and inactive | inactive | 36.4 µM (active) and inactive | inactive | inactive | inactive | inactive | inactive | inactive | inactive | – |
| O=C(O)c1ccc(O)cc1 | inactive | inactive | inactive | inactive | inactive | inactive | inactive | inactive | inactive | inactive | – |
| CC(=O)Oc1c(C)c(C)c2c(c1C)CC[C@@](C)(CCC[C@H](C)CCC[C@H](C)CCCC(C)C)O2 | 49 µM (active) and inactive | inactive | inactive | inactive | inactive | inactive | inactive | inactive | inactive | inactive | – |

| Structure (SMILES) | Potency [1] | Potency [2] | Potency [3] | Potency [4] | Potency [5] | Potency [6] | Potency [7] | Potency [8] | Potency [9] | Potency [10] | activity, negative = cytotoxicity [6] |
| --- | --- | --- | --- | --- | --- | --- | --- | --- | --- | --- | --- |
| Cc1cccc(Nc2ccccc2C(=O)O)c1C | inactive | inactive | inactive | inactive | inactive | inactive | inactive | inactive | inactive | inactive | – |
| CC(=O)Nc1ccc2c(c1)Cc1cc(NC(C)=O)ccc1-2 | inactive | inactive | inactive | inactive | inactive | inactive | inactive | inactive | inactive | inactive | – |
| COC(=O)c1ccc(C)cc1 | inactive | inactive | inactive | inactive | inactive | inactive | inactive | inactive | inactive | inactive | – |
| C=CC(=O)OCCCC | inactive | inactive | inactive | inactive | inactive | inactive | inactive | inactive | inactive | inactive | – |
| c1ccc2ncccc2c1 | inactive | inactive | inactive | inactive | inactive | inactive | inactive | inactive | inactive | inactive | – |
| C=CCCCCCCCCCC | inactive | inactive | inactive | inactive | inactive | inactive | inactive | inactive | inactive | inactive | – |
| CC1(C)OC(=O)NC1=O | inactive | inactive | inactive | inactive | inactive | inactive | inactive | inactive | inactive | inactive | – |
| CCC/C=C/C=O | inactive | inactive | inactive | inactive | inactive | inactive | inactive | inactive | inactive | inactive | – |
| O=C(O)c1cc(=O)[nH]c(=O)[nH]1 | inactive | inactive | inactive | inactive | inactive | inactive | inactive | inactive | inactive | inactive | – |
| C1COCCN1 | inactive | inactive | inactive | inactive | inactive | inactive | inactive | inactive | inactive | inactive | – |
| CC1(C)NC(=O)N(c2ccc([N+](=O)[O-])c(C(F)(F)F)c2)C1=O | inactive | inactive | inactive | inactive | inactive | inactive | 17.2 µM (active) and 18.8 µM (active) | inactive | inactive | inactive | – |
| CC(C)(Oc1ccc(Cl)cc1)C(=O)O | inactive | inactive | inactive | inactive | inactive | inactive | inactive | inactive | inactive | inactive | – |
| CC1(C)C(C=C(Cl)Cl)C1C(=O)OCc1cccc(Oc2ccccc2)c1 (centres undefined) | inactive | inactive | inactive | inactive | inactive | inactive | 54.1 µM (active) and inactive | inactive | inactive | inactive | – |
| CCCCCCOCCOCCO | inactive | inactive | inactive | inactive | inactive | inactive | inactive | inactive | inactive | inactive and 43.6 µM (active) | – |
| COc1ccc(C(=O)c2ccccc2O)c(O)c1 | inactive | inactive | inactive | inactive | inactive | inactive | inactive | inactive | inactive | inactive | – |
| O=[Se](O)O | inactive | inactive | inactive | inactive | inactive | 54.5 µM (active) | 1.65 µM (active) | – | inactive and 5.28 µM (active) | – | -10.3% [at 19 µM] (inactive) |
| CC1=CC(C)(C)Nc2ccccc21 | inactive | inactive | inactive | inactive | inactive | inactive | inactive | inactive | inactive | inactive | – |
| CC(C)=CCO | inactive | inactive | inactive | inactive | inactive | inactive | inactive | – | inactive | inactive | – |
| CCc1cccc2c3c([nH]c12)C(CC)(CC(=O)O)OCC3 (centres undefined) | inactive | inactive | inactive | inactive | inactive | inactive | inactive | – | inactive | inactive | – |
| C[C@]12C=CC(=O)C=C1CC[C@H]1[C@@H]3C[C@@H](O)[C@](O)(C(=O)CO)[C@@]3(C)C[C@H](O)[C@@]12F | inactive | inactive | inactive | inactive | inactive | inactive | inactive | inactive | inactive | inactive | – |
| c1ccc2c(c1)ccc1ncccc12 | inactive | inactive | inactive | inactive | inactive | inactive | inactive | – | inactive | – | – |
| CC/C=C\C/C=C\C/C=C\CCCCCCCC(=O)O | inactive and 49 µM (active) | inactive | inactive | inactive | inactive | inactive | inactive | inactive | inactive | – | – |
